An excerpt weighted towards active compounds, which were near 14% of everything screened.
NS1 inh: qHTS Assay for Inhibitors of Influenza NS1 Protein Function; 270,000 tested, 0.4% active; Potency, µM (doses to about 46.1 µM), for the others: at the top dose activity, positive = more growth; calls by dose curve; further: potency means the concentration at half of the fitted maximal effect; actives are rising curves; nearly all actives have a fitted effect of over 50% in size
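S. cerevisiae expressing influenza A NS1, grown in glucose, washed, then diluted 1:100 into pH 6.0 -URA galactose medium with 23 nl compound. Growth recovery read as OD600; NS1-free strain serves as control.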
FBPA Giardia inh: qHTS Assay for Inhibitors of Fructose-1,6-bisphosphate Aldolase from Giardia Lamblia; A8B2U2; purified Giardia FBPA; Potency, µM (titrated, usually from 59.6 µM), without a hit: at the highest dose activity, negative = inhibition, usual class: inhibitors; 290,000 tested, 0.71% active; further: potency means the concentration at half of the fitted maximal effect; on the % scale 0 is the no-effect control and ±100 the full control effect; nearly all actives have a fitted effect of over 55% in size
Target sequence (A8B2U2 whole entry, looked up): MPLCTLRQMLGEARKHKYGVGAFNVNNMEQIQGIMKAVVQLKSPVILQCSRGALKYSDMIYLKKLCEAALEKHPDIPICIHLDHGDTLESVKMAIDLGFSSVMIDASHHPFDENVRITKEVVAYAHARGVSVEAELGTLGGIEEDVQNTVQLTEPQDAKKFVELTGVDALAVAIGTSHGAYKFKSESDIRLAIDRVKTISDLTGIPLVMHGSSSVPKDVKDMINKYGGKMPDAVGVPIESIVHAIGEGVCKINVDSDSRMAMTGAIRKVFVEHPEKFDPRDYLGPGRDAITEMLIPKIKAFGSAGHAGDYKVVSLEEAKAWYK
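Giardia FBPA (40 nM reagent) was preincubated 10 min at RT with compound (up to 57.5 uM final), then substrate plus GAPDH/TPI/NAD/arsenate coupling system with diaphorase/resazurin was added; resorufin fluorescence (525/598 nm) was read after 20 min.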
CHX counter: Cycloheximide Counterscreen for Small Molecule Inhibitors of Shiga Toxin | max response, % | 300,000 tested, 12% active | cell reporter, cycloheximide protein synthesis inhibition counterscreen; in the data active means max response mostly above about 13%, no sharp cut-off; inactive means mostly below about 14%; further: read at 38.3 µM for the half of the compounds with a filed dose; 0% is about no effect
LmPK inhibitor: qHTS Assay for Inhibitors of Leishmania Mexicana Pyruvate Kinase (LmPK) | Q27686 | purified LmPK, Kinase-Glo ATP luminescence, 1 h | Potency, µM (top dose mostly 57.5 µM), without a hit: top-dose activity change, negative = inhibition, most hits filed as inhibitors | 290,000 tested, 0.37% active; further: potency means the concentration at half of the fitted maximal effect; on the % scale 0 is the no-effect control and ±100 the full control effect
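ATP generated from ADP (0.1 mM) and PEP (0.5 mM) by 0.1 nM LmPK over 1 h at room temperature (pH 7.2 imidazole buffer) was detected by coupled luciferase luminescence. Values were normalized to uninhibited and no-enzyme wells.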
Shiga toxin inh: A qHTS for Small Molecule Inhibitors of Shiga Toxin. Vero cells, Shiga toxin protein synthesis inhibition reporter. inhibition, % at 38.7 µM. 290,000 tested, 9.2% active; in the data active means inhibition mostly above about 28%, no sharp cut-off; inactive means mostly below about 43%; further: 0% is about no effect
Active calls of the source: *; [ ] = remark or other dose. Unless noted, the call rests on the fitted dose curve; in most records, active means well fitted curve in the direction sought with a large enough effect; inconclusive means small, poorly fitted or top-dose-only effect, or another doubt; inactive means no such curve, though single readings can be large; an effect the other way counts as inactive or inconclusive.

`CNc1nc(SCc2ccc(C)cc2)nc2c1CCCC2` gave NS1 inh -155%, FBPA Giardia inh -7%, CHX counter 37*, LmPK inhibitor 1% and Shiga toxin inh 55*.
Screening O=C(CNC(=O)N1CC(=O)Nc2ccccc21)NCc1ccccc1Cl returned NS1 inh 1%, FBPA Giardia inh 9%, CHX counter -2, LmPK inhibitor 1% and Shiga toxin inh -2.
For Cc1cc(C(=O)Nc2ccccc2)oc(=O)c1 the results were NS1 inh -3%, FBPA Giardia inh 8%, CHX counter 48*, LmPK inhibitor -9% and Shiga toxin inh 45*.
`Cc1ccc(NC2CC(=O)N(CCc3ccccc3)C2=O)cc1` (stereo unspecified) gave NS1 inh -10%, FBPA Giardia inh -6%, CHX counter 18*, LmPK inhibitor 1% and Shiga toxin inh 25.
O=C1c2ccccc2S(=O)(=O)N1CC(O)COc1ccc(Br)cc1 (stereo unspecified) was read as NS1 inh -13%, FBPA Giardia inh 1%, CHX counter 28*, LmPK inhibitor 5% and Shiga toxin inh 33.
For COc1ccc2[nH]cc(/C=C/C(=O)c3ccccc3)c2c1 the results were NS1 inh -8%, FBPA Giardia inh -9%, CHX counter 105*, LmPK inhibitor -4% and Shiga toxin inh 131*.
Screening Cc1noc(C)c1-c1nccc(NCc2ccccc2)n1 returned FBPA Giardia inh -10%.
Screening Nc1ccc(N2CCOCC2)c2nonc12 returned NS1 inh 3%, FBPA Giardia inh 2.8µM*, CHX counter -1, LmPK inhibitor -5% and Shiga toxin inh -8.
Cc1ccc(NC(=O)NC(=O)N(C(C)C)S(C)(=O)=O)nc1 was read as NS1 inh 11%, FBPA Giardia inh -3%, CHX counter 14*, LmPK inhibitor -3% and Shiga toxin inh -34.
Screening CN(Cc1ccccc1)C1CCN(Cc2ccccc2[N+](=O)[O-])CC1 returned NS1 inh -10%, FBPA Giardia inh inconclusive, CHX counter 3 and LmPK inhibitor 0%.
Screening CSc1nnc(C)c(=O)n1COC(=O)COc1ccc(Cl)cc1Cl returned FBPA Giardia inh 1%, CHX counter -2, LmPK inhibitor 14% and Shiga toxin inh 10.
Screening O=C(Nc1ccc(NC(=O)c2ccccc2Br)cc1)c1ccccc1 returned NS1 inh 2%, FBPA Giardia inh 4%, CHX counter 16, LmPK inhibitor 0% and Shiga toxin inh 15.
`Nc1nc(N)c(N=Nc2ccc([As](=O)(O)O)cc2)c(=O)[nH]1` gave NS1 inh -8%.
`COC(=O)c1ccc(/C=C2/SC(=S)N(CCCC(=O)Nc3ccc(O)cc3)C2=O)cc1` gave NS1 inh 16%, CHX counter 11, LmPK inhibitor -9% and Shiga toxin inh -10.
Screening Nc1ccccc1C(=O)/C=C\c1ccc2c(c1)OCO2 returned FBPA Giardia inh 1%[12.9 µM].
Screening CCOC(=O)c1c(C)c(C(=O)Nc2ccccc2)c(C)n1CC returned NS1 inh 0%, FBPA Giardia inh -4%, CHX counter 24*, LmPK inhibitor 2% and Shiga toxin inh 32*.
Screening c1ccc(Oc2ccc3ccccc3n2)cc1 returned FBPA Giardia inh -5%, CHX counter 39*, LmPK inhibitor -7% and Shiga toxin inh 130*.
O=C(CCc1nnc(CCCCc2ccccc2)o1)N1CCC(N2CCCC2)CC1 was read as NS1 inh 2%, FBPA Giardia inh -2%, CHX counter -7, LmPK inhibitor -4% and Shiga toxin inh 12.
Screening COc1cccc(N2C(=O)Nc3ccc(Br)cc3C2(O)C(=O)NCCCN(C)C)c1 (stereo unspecified) returned NS1 inh 0%, FBPA Giardia inh -6%, CHX counter -3, LmPK inhibitor 6% and Shiga toxin inh -4.
Cc1ccccc1CNC(=O)Nc1ccc(Cl)cc1 was read as NS1 inh 0%, FBPA Giardia inh -4%, CHX counter 34*, LmPK inhibitor 1% and Shiga toxin inh 69*.
